Data reported in PubChem BioAssay (NCATS).
Inconclusive results are not listed. Active and inactive are the calls of the source. Unless noted, the call rests on the fitted dose curve; in most records, active means well fitted curve in either direction with a large enough effect (not every such curve was filed as active); inconclusive means small, poorly fitted or top-dose-only effect, or another doubt; inactive means flat fitted curve, though single readings scatter.

Experiments:
[1] = target: Lysosomal acid glucosylceramidase (Homo sapiens) (UniProt P04062); assay: Glucocerebrosidase-p2 (AID 348; in the data active means potency below about 10 µM; further: potency means the concentration at half of the fitted maximal effect); conditions: purified GBA, blue fluorogenic substrate, 40 min
Sequence of Lysosomal acid glucosylceramidase (Homo sapiens) (P04062 whole entry, looked up): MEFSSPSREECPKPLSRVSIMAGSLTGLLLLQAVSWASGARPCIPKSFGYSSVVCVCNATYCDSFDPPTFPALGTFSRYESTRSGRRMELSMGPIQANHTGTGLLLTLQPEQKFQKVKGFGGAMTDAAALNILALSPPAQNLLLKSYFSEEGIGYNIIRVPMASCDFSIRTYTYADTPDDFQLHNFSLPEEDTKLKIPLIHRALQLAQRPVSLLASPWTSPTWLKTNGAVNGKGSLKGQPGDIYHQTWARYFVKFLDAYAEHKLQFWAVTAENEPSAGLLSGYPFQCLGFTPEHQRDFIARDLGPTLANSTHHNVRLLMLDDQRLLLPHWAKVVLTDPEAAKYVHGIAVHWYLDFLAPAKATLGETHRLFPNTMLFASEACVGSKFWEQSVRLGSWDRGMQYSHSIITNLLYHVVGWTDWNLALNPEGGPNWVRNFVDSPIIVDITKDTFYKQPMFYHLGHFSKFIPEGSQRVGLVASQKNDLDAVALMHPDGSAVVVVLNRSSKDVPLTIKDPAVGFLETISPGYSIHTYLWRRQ
How it was run: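 Normal human glucocerebrosidase (0.2 nM) with blue fluorogenic substrate (80 uM final) in citrate/phosphate pH 5.9 with 10mM sodium taurocholate, 0.01% tween-20; 40 min RT, NaOH/glycine stop; fluorescence Ex 365/Em 440; AC50 from a titration from 0.6 nM upwards.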

[2] = AP1 Signaling Pathway (AID 357); conditions: ME-180 AP-1-bla reporter, EGF-induced, beta-lactamase ratio, 5 h; at 7.69 µM (top of the series) unless noted;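 further: ME-180 reporter cells stimulated with EGF at its EC50 level; on the % scale 0 is the no-effect control and ±100 the full control effect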
How it was run: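 AP-1-bla ME-180 cells, Opti-MEM + 0.5% dialyzed FBS, plated overnight 37 °C. Cpd titration + EC50 EGF, 5 h 37 °C. CCF4 2.5 h RT; ex 405, em 460/530 ratio → %activity, AC50.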

[3] = target: Cytochrome P450 1A2 (Homo sapiens) (UniProt P05177); assay: p450-cyp1a2 (AID 410; calls by dose curve; further: potency means the concentration at half of the fitted maximal effect;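 on activity change, negative = inhibition: -100% = full effect of reference inhibitor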); conditions: recombinant CYP1A2, luciferin-ME demethylation, luminescence; series mostly up to 57 µM
Sequence of Cytochrome P450 1A2 (Homo sapiens) (P05177 whole entry, looked up): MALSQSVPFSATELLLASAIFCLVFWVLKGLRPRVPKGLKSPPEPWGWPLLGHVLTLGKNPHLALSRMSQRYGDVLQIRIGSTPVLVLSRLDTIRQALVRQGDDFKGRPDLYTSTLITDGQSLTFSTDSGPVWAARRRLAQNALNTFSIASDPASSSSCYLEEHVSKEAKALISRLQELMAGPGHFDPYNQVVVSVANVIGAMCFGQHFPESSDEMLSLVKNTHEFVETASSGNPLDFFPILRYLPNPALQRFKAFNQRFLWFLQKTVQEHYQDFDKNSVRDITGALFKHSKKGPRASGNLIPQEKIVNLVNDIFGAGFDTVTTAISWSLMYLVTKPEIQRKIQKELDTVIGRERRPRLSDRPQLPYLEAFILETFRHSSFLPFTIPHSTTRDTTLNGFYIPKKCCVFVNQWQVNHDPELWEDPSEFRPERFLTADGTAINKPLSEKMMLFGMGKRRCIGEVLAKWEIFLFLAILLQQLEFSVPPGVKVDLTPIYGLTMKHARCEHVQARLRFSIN
How it was run: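 Read-out is luminescence from luciferin produced by CYP1A2 demethylation of Luciferin-ME (100uM, at Km). Detection reagent stopped the 60 min NADPH-dependent reaction; signals were normalized to 57 uM furafylline.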

[4] = NFAT Signaling Pathway (AID 444); conditions: Jurkat NFAT-bla M1, carbachol, beta-lactamase ratio, 5 h; at 7.69 µM (top of the series) unless noted;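 further: carbachol stimulus at about its EC50 of 1 µM final; on the % scale 0 is the no-effect control and ±100 the full control effect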
How it was run: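 Read-out: CCF4 FRET ratio (460 nm/530 nm) after 1 h RT dye loading, used for %activity and AC50 from titration series. Cells: Jurkat NFAT-β-lactamase/M1 line, treated with compound plus 1 uM carbachol for 5 h, 37 °C.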

[5] = Stat Signaling Pathway (AID 446); conditions: ME-180 SIE beta-lactamase reporter, IL-6 stimulated, 5 h; at 7.69 µM (top of the series) unless noted;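 further: ME-180 cervical cancer cells given 40 pM IL-6 alongside compound; SIE-controlled beta-lactamase reporter measured as 460/530 nm FRET emission ratio; on the % scale 0 is the no-effect control and ±100 the full control effect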
How it was run: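 Emission at 460 and 530 nm (excitation 405 nm) reports SIE-controlled beta-lactamase in ME-180 cells. Cells received compound with 40 pM IL-6 for 5 hrs at 37 C; data scaled between 300 pM IL-6 and 125 nM JAK-inhibitor controls.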

[6] = target: Glucocorticoid receptor (Homo sapiens) (UniProt P04150); assay: GR-EFC Redistribution (AID 451; calls by dose curve; further: potency means the concentration at half of the fitted maximal effect); conditions: CHO-K1 GR-EFC translocation, beta-gal luminescence, 2 h
Sequence of Glucocorticoid receptor (Homo sapiens) (P04150 whole entry, looked up, the tested form may be a part): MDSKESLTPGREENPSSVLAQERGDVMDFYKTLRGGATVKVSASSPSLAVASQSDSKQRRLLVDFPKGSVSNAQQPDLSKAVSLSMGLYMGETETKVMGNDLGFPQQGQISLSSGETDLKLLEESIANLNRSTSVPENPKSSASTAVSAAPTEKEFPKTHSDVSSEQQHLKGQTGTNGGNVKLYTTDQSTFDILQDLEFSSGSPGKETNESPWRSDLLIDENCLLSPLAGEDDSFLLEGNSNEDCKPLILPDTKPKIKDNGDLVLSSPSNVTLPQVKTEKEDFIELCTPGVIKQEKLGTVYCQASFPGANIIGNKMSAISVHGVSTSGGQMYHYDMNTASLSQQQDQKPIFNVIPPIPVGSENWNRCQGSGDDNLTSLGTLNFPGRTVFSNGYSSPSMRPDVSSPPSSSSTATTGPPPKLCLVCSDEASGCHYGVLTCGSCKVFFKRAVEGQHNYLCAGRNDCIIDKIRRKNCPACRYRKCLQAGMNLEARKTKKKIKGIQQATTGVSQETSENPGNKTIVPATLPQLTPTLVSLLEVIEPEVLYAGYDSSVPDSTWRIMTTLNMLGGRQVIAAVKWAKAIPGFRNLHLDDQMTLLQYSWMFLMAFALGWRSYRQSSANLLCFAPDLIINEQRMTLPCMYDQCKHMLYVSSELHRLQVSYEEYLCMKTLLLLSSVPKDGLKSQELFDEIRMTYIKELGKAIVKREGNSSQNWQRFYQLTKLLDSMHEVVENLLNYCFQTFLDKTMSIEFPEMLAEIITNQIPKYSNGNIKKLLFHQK
How it was run: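 Translocation of GR-ED fusion to nuclear EA restores b-gal, read by luminescence after 1 h room-temperature detection. Engineered CHO-K1 biosensor cells, 1,000/well, exposed 2 h at 37 C to titrations up to 46 uM final.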

[7] = target: 3',5'-cyclic-AMP phosphodiesterase 4B (Homo sapiens) (UniProt Q07343); assay: qHTS Assay for Inhibitors of PDE-IV (AID 607; active means well fitted activation curve with a large enough effect in the main read-out, with a control signal flat, not every such curve was filed as active; further: % of control where 0% means no effect); conditions: HEK293 ACTOne CNG channel cells, membrane potential fluorescence; series mostly up to 22.9 µM
Sequence of 3',5'-cyclic-AMP phosphodiesterase 4B (Homo sapiens) (Q07343 whole entry, looked up): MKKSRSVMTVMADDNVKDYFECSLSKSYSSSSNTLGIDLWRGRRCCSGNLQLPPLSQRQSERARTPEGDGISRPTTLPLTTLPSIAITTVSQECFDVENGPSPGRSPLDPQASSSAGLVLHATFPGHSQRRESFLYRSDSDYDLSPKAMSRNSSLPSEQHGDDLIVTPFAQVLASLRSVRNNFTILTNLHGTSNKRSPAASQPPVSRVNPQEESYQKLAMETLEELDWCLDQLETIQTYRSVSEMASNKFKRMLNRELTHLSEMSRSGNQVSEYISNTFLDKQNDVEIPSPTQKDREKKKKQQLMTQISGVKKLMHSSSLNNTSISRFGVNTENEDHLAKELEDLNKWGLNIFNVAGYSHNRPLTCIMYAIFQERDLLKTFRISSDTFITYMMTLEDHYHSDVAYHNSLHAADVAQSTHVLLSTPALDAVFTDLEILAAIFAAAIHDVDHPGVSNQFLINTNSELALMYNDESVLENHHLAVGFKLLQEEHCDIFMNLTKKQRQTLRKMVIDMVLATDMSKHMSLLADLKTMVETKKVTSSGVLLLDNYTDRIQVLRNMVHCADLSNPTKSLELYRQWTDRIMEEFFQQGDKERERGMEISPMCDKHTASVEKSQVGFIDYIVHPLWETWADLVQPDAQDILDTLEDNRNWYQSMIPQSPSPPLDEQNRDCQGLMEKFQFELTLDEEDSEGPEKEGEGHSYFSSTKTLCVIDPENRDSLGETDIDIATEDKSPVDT
How it was run: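 The readout is membrane depolarisation from a cAMP-sensing CNG channel, detected with a potential dye at ex 535/em 590. Cells were HEK293-derived (endogenous PDE-IV) at 1000 cells/well, titrated up to 22.9 uM final.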

[8] = target: Cytochrome P450 3A4 (Homo sapiens) (UniProt P08684); assay: qHTS Assay for Activators of Cytochrome P450 3A4 (AID 885; active means well fitted curve in the direction sought with a large enough effect; an effect the other way counts as inactive or inconclusive; further: nearly all actives have a fitted effect of over 65% in size; further: potency means the concentration at half of the fitted maximal effect); conditions: recombinant CYP3A4, Luciferin-PPXE luminescence, 60 min; series mostly up to 57.1 µM
Sequence of Cytochrome P450 3A4 (Homo sapiens) (P08684 whole entry, looked up): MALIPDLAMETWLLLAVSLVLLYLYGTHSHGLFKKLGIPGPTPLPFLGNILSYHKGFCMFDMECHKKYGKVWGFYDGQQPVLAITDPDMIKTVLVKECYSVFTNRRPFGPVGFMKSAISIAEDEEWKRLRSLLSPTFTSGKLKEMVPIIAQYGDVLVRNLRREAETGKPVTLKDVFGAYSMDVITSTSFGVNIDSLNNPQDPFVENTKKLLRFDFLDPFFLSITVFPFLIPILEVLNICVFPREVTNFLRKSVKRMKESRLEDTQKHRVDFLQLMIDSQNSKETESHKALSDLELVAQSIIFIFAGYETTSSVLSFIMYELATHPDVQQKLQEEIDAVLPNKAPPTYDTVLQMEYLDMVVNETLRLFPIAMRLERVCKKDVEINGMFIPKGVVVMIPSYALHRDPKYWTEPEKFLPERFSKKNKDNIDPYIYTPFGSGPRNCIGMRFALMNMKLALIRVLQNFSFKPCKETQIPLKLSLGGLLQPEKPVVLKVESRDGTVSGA
How it was run: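 Activators are scored by enhanced luminescence from CYP3A4 conversion of luciferin-PPXE (25uM, equal to KM) to luciferin, after 60 min at RT with an NADPH-regenerating system.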

[9] = qHTS Assay for Lipid Storage Modulators (AID 1519; calls by dose curve); conditions: Drosophila S3 cells, BODIPY lipid droplet/cell ratio, laser cytometry, cells loaded with oleic acid; for activity change, negative = inhibition: at 57.5 µM (top of the series)
How it was run: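 Cells seeded at 5,000 per well were treated with compounds over a concentration series and loaded with oleic acid (400 uM, as added). Lipid droplet fluorescence (488 nm excitation, 500-530 nm channel) was read by laser-scanning cytometry and normalized to 20 uM Triacsin C.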

[10] = Primary qHTS for small molecule stabilizers of the endoplasmic reticulum resident proteome: Secreted ER Calcium Modulated Protein (SERCaMP) assay (AID 1508630; active means well fitted curve in the direction sought with a large enough effect; an effect the other way counts as inactive or inconclusive; further: on the % scale 0 is the no-effect control and ±100 the full control effect); conditions: SH-SY5Y GLuc-SERCaMP (Gaussia luciferase released on ER calcium loss) secretion, thapsigargin, luminescence; series mostly up to 38.4 µM
How it was run: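 The SH-SY5Y reporter protocol was run at 3 concentrations up to 38.3 uM (primary) or 11 concentrations (follow-up): 16 h compound, 100 nM thapsigargin for 4 h, then extracellular luciferase luminescence.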

[11] = target: Mitogen-activated protein kinase 10 (Mus musculus) (UniProt Q61831); assay: JNK3 AlphaScreen Assay (AID 530); conditions: JNK3 lysate, c-Jun phosphorylation; series mostly up to 57.1 µM
How it was run: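 Kinase buffer: 20 mM Tris-HCl pH 7.6, 10 mM MgCl2, 1 mM DTT, 0.1 mM Na3VO4, 0.01% Tween-20; ATP 10 uM. Substrate biotin-GST-cJun(1-79), enzyme from activated HepG2 lysates. Detection by Ser73 phospho-antibody AlphaScreen.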

[12] = target: Cytochrome P450 2D6 (Homo sapiens) (UniProt P10635); assay: qHTS Assay for Inhibitors and Substrates of Cytochrome P450 2D6 (AID 891; active means well fitted curve in the direction sought with a large enough effect; an effect the other way counts as inactive or inconclusive; further: potency means the concentration at half of the fitted maximal effect; nearly all actives have a fitted effect of over 60% in size); conditions: recombinant CYP2D6, luciferin-ME EGE luminescence; series mostly up to 57.1 µM
Sequence of Cytochrome P450 2D6 (Homo sapiens) (P10635 whole entry, looked up): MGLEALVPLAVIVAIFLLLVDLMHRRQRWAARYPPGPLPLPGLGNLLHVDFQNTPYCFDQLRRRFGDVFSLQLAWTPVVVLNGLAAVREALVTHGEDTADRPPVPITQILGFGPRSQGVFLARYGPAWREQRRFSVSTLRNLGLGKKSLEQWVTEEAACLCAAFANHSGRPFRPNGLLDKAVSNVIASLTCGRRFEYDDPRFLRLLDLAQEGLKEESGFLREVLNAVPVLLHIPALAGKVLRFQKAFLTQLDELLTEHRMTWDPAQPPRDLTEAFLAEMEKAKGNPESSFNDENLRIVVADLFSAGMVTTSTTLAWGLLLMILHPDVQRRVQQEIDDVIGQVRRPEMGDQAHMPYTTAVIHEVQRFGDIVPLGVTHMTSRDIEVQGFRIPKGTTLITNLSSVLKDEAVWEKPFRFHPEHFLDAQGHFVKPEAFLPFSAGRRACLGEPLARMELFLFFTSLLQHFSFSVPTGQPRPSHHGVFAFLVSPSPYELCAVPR
How it was run: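 Luminescent read-out of luciferin formed by 5 nM human CYP2D6 demethylating 30 uM Luciferin-ME EGE (Km level) over 60 min at room temperature after NADPH regeneration addition. Data normalized to full inhibition by 1.43 uM quinidine.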

[13] = target: Cytochrome P450 3A4 (Homo sapiens) (UniProt P08684); assay: qHTS Assay for Inhibitors and Substrates of Cytochrome P450 3A4 (AID 884; active means well fitted curve in the direction sought with a large enough effect; an effect the other way counts as inactive or inconclusive; further: nearly all actives have a fitted effect of over 50% in size; further: potency means the concentration at half of the fitted maximal effect); conditions: recombinant CYP3A4, Luciferin-PPXE luminescence; series mostly up to 57.1 µM
How it was run: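 Luminescent readout of luciferin produced by CYP3A4 (20 nM) dealkylation of Luciferin-PPXE, 25 uM (its KM). NADPH-driven reaction ran 60 min at RT after 10 min compound preincubation; data scaled to 57 uM ketoconazole as 100% inhibition.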

[14] = qHTS Assay for Identification of Small Molecule Agonists for Hypoxia Response Element Signaling Pathway (AID 914; active means well fitted activation curve with a large enough effect in the signal ratio, with a control signal flat, not every such curve was filed as active; the % refers to the signal ratio; further: % of control where 0% means no effect); conditions: ME-180 (cervical carcinoma) HRE-bla reporter, beta-lactamase ratio, CoCl2, 17 h; activation: stronger effect = higher value
How it was run: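 Cells were plated overnight, pin-dosed with compound in a titration series, co-stimulated with EC50 CoCl2 and incubated 17 hours at 37 degrees Celsius. CCF4 substrate was then loaded, and AC50 values came from the 460nm/530nm ratio.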

[15] = target: Cytochrome P450 2C19 (Homo sapiens) (UniProt P33261); assay: qHTS Assay for Inhibitors and Substrates of Cytochrome P450 2C19 (AID 899; active means well fitted curve in the direction sought with a large enough effect; an effect the other way counts as inactive or inconclusive; further: nearly all actives have a fitted effect of over 60% in size; further: potency means the concentration at half of the fitted maximal effect); conditions: recombinant CYP2C19, luciferin-H EGE luminescence; series mostly up to 57.1 µM
Sequence of Cytochrome P450 2C19 (Homo sapiens) (P33261 whole entry, looked up): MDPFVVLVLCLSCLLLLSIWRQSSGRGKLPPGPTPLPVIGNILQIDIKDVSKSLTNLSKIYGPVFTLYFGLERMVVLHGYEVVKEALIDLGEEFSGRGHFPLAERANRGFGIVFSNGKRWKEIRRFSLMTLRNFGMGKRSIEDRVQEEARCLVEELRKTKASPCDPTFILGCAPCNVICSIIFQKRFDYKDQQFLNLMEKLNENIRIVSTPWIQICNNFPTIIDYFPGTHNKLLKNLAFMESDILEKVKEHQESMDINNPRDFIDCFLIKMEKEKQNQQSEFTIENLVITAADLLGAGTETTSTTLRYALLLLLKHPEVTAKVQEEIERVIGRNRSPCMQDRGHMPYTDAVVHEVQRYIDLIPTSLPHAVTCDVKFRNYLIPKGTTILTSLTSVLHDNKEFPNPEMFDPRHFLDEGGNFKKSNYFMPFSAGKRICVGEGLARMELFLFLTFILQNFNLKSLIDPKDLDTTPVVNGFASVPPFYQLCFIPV
How it was run: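 Luminescence readout of luciferin formed from 10uM Luciferin-H EGE (KM level) by 5 nM CYP2C19 in 50mM KPO4. 60 min NADPH-driven reaction at 37C after 10 min compound preincubation; data scaled to 57uM ketoconazole inhibition.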

[16] = measured here: cell count channel max response
[17] = measured here: lipid channel max response

| Structure (SMILES) | Potency [1] | activity change, negative = inhibition [2] | Potency [3] | activity change, negative = inhibition [4] | activity, negative = inhibition [5] | Potency [6] | Potency [7] | Potency [8] | activity change, negative = inhibition [9] | max response [9, 16] [%] | max response [9, 17] [%] | Potency [10] | outcome [11] | Potency [12] | Potency [13] | activation [14] | Potency [15] |
| --- | --- | --- | --- | --- | --- | --- | --- | --- | --- | --- | --- | --- | --- | --- | --- | --- | --- |
| c1ccc(-c2ccc(N3CC4(CCNCC4)C3)cc2)cc1 | > 11.4 µM (inactive) | 5.34% (inactive) | 15.8 µM (active) | 4.74% (inactive) | 4.95% (inactive) | > 46 µM (inactive) | inactive | inactive | -2.41% (inactive) | -25 | -25.6 | inactive | – | – | – | – | – |
| CC(=O)N1CCC2(CC1)CN(c1ccccn1)C2 | > 11.4 µM (inactive) | -8.91% (inactive) | inactive | 6.27% (inactive) | -0.186% (inactive) | > 46 µM (inactive) | inactive | – | 7.33% (inactive) | 3.77 | 14.1 | inactive | – | – | – | – | – |
| O=C(c1ccncc1)N1CCC2(CC1)CCN(C(c1ccccc1)c1ccccc1)CC2 | > 11.4 µM (inactive) | -0.963% (inactive) | 12.6 µM (active) | -18.3% (inactive) | 5% (inactive) | > 46 µM (inactive) | inactive | – | 2.53% (inactive) | 0.243 | 4.49 | inactive | inactive | 3.16 µM (active) | – | – | – |
| O=C(c1cnccn1)N1CCC[C@@]2(CCN(c3ccncc3)C2)C1 | > 11.4 µM (inactive) | -3.24% (inactive) | inactive | 1.53% (inactive) | 5.94% (inactive) | > 46 µM (inactive) | inactive | inactive | 3.16% (inactive) | 6.74 | 12.1 | inactive | – | – | 3.16 µM (active) | – | – |
| Cn1cccc1C(=O)N1CCC2(CC1)CCN(c1ccccc1)CC2 | > 11.4 µM (inactive) | -11.3% (inactive) | 12.6 µM (active) | 20.8% (inactive) | -1.51% (inactive) | > 46 µM (inactive) | inactive | 15.8 µM (active) | 5.03% (inactive) | 9.38 | 16.6 | inactive | – | – | inactive | – | – |
| O=C(Nc1cccc(F)c1)N1CC[C@@]2(CCCNC2)C1 | > 11.4 µM (inactive) | 2.44% (inactive) | inactive | -0.699% (inactive) | -0.756% (inactive) | > 46 µM (inactive) | inactive | inactive | 3.99% (inactive) | -1.25 | 6.61 | inactive | inactive | – | – | 0.832% (inactive) | – |
| COc1ccccc1CN1CC[C@@]2(CCCN(S(C)(=O)=O)C2)C1 | > 11.4 µM (inactive) | 1.48% (inactive) | inactive | -16.9% (inactive) | 5.92% (inactive) | > 46 µM (inactive) | inactive | – | 4.56% (inactive) | 7.77 | 13.7 | inactive | inactive | 0.316 µM (active) | – | – | – |
| O=C(c1ccco1)N1CCC2(CC1)CCN(c1cccc(-c3ccccc3)c1)CC2 | > 11.4 µM (inactive) | 8.59% (inactive) | 15.8 µM (active) | -13.9% (inactive) | -16.1% (inactive) | > 46 µM (inactive) | inactive | – | 5.77% (inactive) | -0.036 | 9.11 | inactive | – | – | – | – | – |
| CS(=O)(=O)N1CCC2(CC1)CN(Cc1cc(C(F)(F)F)cc(C(F)(F)F)c1)C2 | > 11.4 µM (inactive) | 5.66% (inactive) | inactive | -8.2% (inactive) | -3.12% (inactive) | > 46 µM (inactive) | inactive | – | 2.23% (inactive) | -5.23 | 0.681 | inactive | inactive | 0.398 µM (active) | – | – | – |
| O=C(c1cccc(F)c1)N1CCC2(CCCN(c3ncccn3)C2)CC1 | > 11.4 µM (inactive) | 4.38% (inactive) | 25.1 µM (active) | -6.9% (inactive) | -4.43% (inactive) | > 46 µM (inactive) | – | – | 3.73% (inactive) | 1 | 9.03 | inactive | inactive | – | – | – | 6.31 µM (active) |
| COCC(=O)N1CCC2(CCCN(C(=O)Nc3ccc(OC)cc3)C2)CC1 | > 11.4 µM (inactive) | -3.98% (inactive) | inactive | 13.5% (inactive) | -3.45% (inactive) | > 46 µM (inactive) | inactive | inactive | 5.43% (inactive) | 13.8 | 18.7 | inactive | inactive | – | – | – | inactive |
| COc1ccc(C(=O)N2CCC3(CCN(C)CC3)CC2)cc1 | > 11.4 µM (inactive) | -25.4% (inactive) | inactive | -8.24% (inactive) | 2.9% (inactive) | > 46 µM (inactive) | inactive | – | 3.67% (inactive) | 8.31 | 12.9 | inactive | inactive | – | – | 5.39% (inactive) | – |
